According to PubChem BioAssay AID463 (The Scripps Research Institute Molecular Screening Center, 2006):
In all, about 56,000 compounds went through this assay and about 710 (1.3%) were called active.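 The calls were made as follows: active = inhibition above the mean inhibition of all tested compounds plus 3 SD (cut at about 28% in these data); inactive = the rest.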 The entries come from a sample that favours actives as a whole.

Assay: Jurkat cell viability reduction – Jurkat E6.1, 60K MLSMR library, cytotoxicity control, primary screen (AID 463)
Details: Jurkat E6.1 viability, ATP luminescence, 48 h; at 4 µM; hits give high values

For Cc1cc(NC(=O)CSCc2nc(-c3cccc(Cl)c3)oc2C)no1, which inhibition is on record?
Its inhibition is 0.8% (inactive).

For CCc1nnc(NC(=O)CSc2nnc(-c3ccncc3)n2Cc2ccccc2)s1, which inhibition is on record?
The inhibition was -9.3% (inactive).

Which inhibition does the source give for COc1ccc(-c2n[nH]c(C)c2-c2ccc(OC)c(OC)c2)c(O)c1 here?
Its inhibition is 52% (active).

For Cc1ccc2nc(-c3ccc(SCC(=O)Nc4cc(C)on4)nc3)[nH]c2c1, which inhibition is on record?
Its inhibition is -5.8% (inactive).

Which inhibition does the source give for CCOC(=O)CSc1nnc(CNc2nc(-c3ccccc3)cs2)n1C here?
Its inhibition is 0% (inactive).

Which inhibition does the source give for COC(=O)c1[nH]c2ccccc2c1NS(=O)(=O)c1ccc(OC)cc1OC here?
The inhibition was -1.9% (inactive).

With O=S(=O)(c1cccc(S(=O)(=O)N2CCC(n3nnc4ccccc43)CC2)c1)N1CCCCC1 as the compound, how does the inhibition read?
Its inhibition is 0.6% (inactive).

With Cc1oc(-c2ccccc2F)nc1CS(=O)(=O)CC(=O)NCCCN(C)C1CCCCC1 as the compound, how does the inhibition read?
Its inhibition is 5% (inactive).

Which inhibition does the source give for CN(C)S(=O)(=O)c1cccc(C(=O)Nc2cccnc2)c1 here?
Its inhibition is -3% (inactive).

For O=c1c2ccccc2nc(CSc2nnnn2-c2ccccc2)n1-c1ccccc1, which inhibition is on record?
The inhibition was -1.7% (inactive).

Which inhibition does the source give for CCOC(=O)CSC1=C(C#N)C(c2ccco2)C(C(=O)OCc2ccccc2)=C(C)N1 (configuration not stated) here?
The inhibition was 7.5% (inactive).

For CCC(=NC1CC(C)(C)NC(C)(C)C1)C1=C(O)CC(C)(C)CC1=O, which inhibition is on record?
The inhibition was -4.2% (inactive).

Which inhibition does the source give for O=C(COc1ccccc1Cl)Nn1cnnc1 here?
Its inhibition is 4.2% (inactive).

Which inhibition does the source give for Nc1c(C(=O)NCc2ccccc2)nnn1Cc1cccc(Cl)c1 here?
Its inhibition is 83.8% (active).

For O=C(Nc1ccc2c(c1)nc1n2CCCCC1)c1cc(S(=O)(=O)N2CCOCC2)ccc1Cl, which inhibition is on record?
The inhibition was 34.5% (active).

Which inhibition does the source give for CCOC(=O)C1=C(C)N=c2s/c(=C\C(=O)OC)c(=O)n2C1c1ccc(OC)cc1 (configuration not stated) here?
Its inhibition is 6% (inactive).

With O=C1CCC(Cc2ccccc2)N1 (configuration not stated) as the compound, how does the inhibition read?
The inhibition was 0.5% (inactive).

Which inhibition does the source give for Nc1nonc1-c1nc2ccccc2n1Cc1ccc(F)cc1 here?
Its inhibition is 20.3% (inactive).

For COc1ccccc1N1CCN(C(=O)CN(Cc2ccc(Cl)cc2)S(C)(=O)=O)CC1, which inhibition is on record?
Its inhibition is 9.3% (inactive).

Which inhibition does the source give for CN(C)CCCn1c(N)c(C#N)c2nc(C#N)c(C#N)nc21 here?
Its inhibition is 1.9% (inactive).

For CCOC(=O)CSC1=C(C#N)C(c2sccc2C)CC(=O)N1 (configuration not stated), which inhibition is on record?
Its inhibition is 93.2% (active).

Which inhibition does the source give for CCOC(=O)C1=C(C)NC(C)=C(C(=O)OCC)C1C1=COCCO1 here?
The inhibition was -5.9% (inactive).

For Cc1cc(C)n(-c2ccc(Cl)c(C(=O)O)n2)n1, which inhibition is on record?
Its inhibition is -4.6% (inactive).

For O=S(=O)(Nc1ccc2nc(-c3ccco3)[nH]c2c1)c1ccccc1, which inhibition is on record?
Its inhibition is 4.2% (inactive).

For COc1ccc(CCN2C(=O)c3[nH]nc(-c4ccccc4O)c3C2c2ccc(C)cc2)cc1OC (configuration not stated), which inhibition is on record?
Its inhibition is 11.1% (inactive).

With CCCc1[nH]nc2c1C(c1ccc(Br)s1)C(C#N)=C(N)O2 (configuration not stated) as the compound, how does the inhibition read?
Its inhibition is 29.4% (active).

With CCOC(=O)c1cnc(-n2nc(C)cc2C)nc1Nc1cccc(C(C)=O)c1 as the compound, how does the inhibition read?
Its inhibition is 2.3% (inactive).

For COC(=O)CSC1=C(C#N)C(c2ccccc2OC)C(C(=O)OC)C(=O)N1 (configuration not stated), which inhibition is on record?
Its inhibition is 5.3% (inactive).

For CC(=O)Nc1ccc(S(=O)(=O)Nc2cccc(NC(=O)C(C)(C)C)c2)cc1, which inhibition is on record?
Its inhibition is 7.9% (inactive).

Which inhibition does the source give for Cc1ccc(C2c3c(oc4ccc(C)cc4c3=O)C(=O)N2CCCN2CCOCC2)cc1 (configuration not stated) here?
Its inhibition is 3.9% (inactive).

Which inhibition does the source give for CC1CN(c2cc(=O)n(-c3cccc(Br)c3)c(=O)[nH]2)CC(C)O1 (configuration not stated) here?
The inhibition was 1.2% (inactive).

With Cc1cc(Nc2cccc(F)c2)n2ncnc2n1 as the compound, how does the inhibition read?
Its inhibition is 0.2% (inactive).

For COc1cc(N=Cc2c(O)[nH]c3ccccc23)cc(OC)c1OC, which inhibition is on record?
The inhibition was 63% (active).

Which inhibition does the source give for CC1COC2C(O1)N(S(C)(=O)=O)CCN2S(C)(=O)=O (configuration not stated) here?
The inhibition was -1.8% (inactive).

With COc1cc(NS(=O)(=O)c2ccc(NC(C)=O)cc2)cc(OC)c1 as the compound, how does the inhibition read?
The inhibition was 37.3% (active).

Which inhibition does the source give for Cc1cc(C)cc(N(CC(=O)Nc2c(C)n(C)n(-c3ccccc3)c2=O)S(C)(=O)=O)c1 here?
Its inhibition is -5.2% (inactive).

With CCOc1cc(NC(=O)c2ccco2)c(OCC)cc1NC(=O)COc1ccccc1 as the compound, how does the inhibition read?
Its inhibition is 0.4% (inactive).

Which inhibition does the source give for CCc1ccc(N(CC)c2ncnc3nc[nH]c23)cc1 here?
The inhibition was 0.9% (inactive).

For Cc1ccccc1C(=O)NCCN=C1NS(=O)(=O)c2ccccc21, which inhibition is on record?
The inhibition was 3.3% (inactive).

Which inhibition does the source give for CCN(CC)S(=O)(=O)c1cccc(C(=O)NCC(=O)OCC(=O)NCc2ccccc2)c1 here?
The inhibition was -5.9% (inactive).

Which inhibition does the source give for O=C(Nc1cc(N2CCOCC2)ncn1)NC1(C(F)(F)F)Oc2ccc(Cl)cc2O1 (configuration not stated) here?
Its inhibition is 72.6% (active).

For O=C(Nc1ccc2c(c1)OCCO2)c1ccncc1, which inhibition is on record?
The inhibition was 3.8% (inactive).

For CCCOC(=O)c1[nH]c2c(c1C)C(=O)CC(c1cc(OC)c(OC)c(OC)c1)C2 (configuration not stated), which inhibition is on record?
The inhibition was 45.9% (active).

Which inhibition does the source give for CC1CCCN(Cc2nc3c(c(=O)n(C)c(=O)n3C)n2CC(=O)c2ccccc2)C1 (configuration not stated) here?
The inhibition was 4.9% (inactive).

Which inhibition does the source give for CCOC(=O)N1CCN(C(=O)C2CC(c3ccc(F)cc3)=NO2)CC1 (configuration not stated) here?
Its inhibition is -1.7% (inactive).

For COCCNCCOCCOc1cccc(OC)c1, which inhibition is on record?
Its inhibition is 5.4% (inactive).

Which inhibition does the source give for COCCn1c(SCC(=O)Nc2cc(Cl)ccc2OC)nc2c(c1=O)SC(C)C2 (configuration not stated) here?
The inhibition was 6.8% (inactive).
